From PubChem
TEAD-YAP inh: TEAD-YAP interaction inhibition; inhibition, % at 9.12 µM; 640,000 compounds, 1.4% hits; AID 1259422; HEK-TIYL cells, TEAD-Gal4/YAP UAS-luciferase luminescence; in the data active = inhibition above about 32%;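 note: 0% = median of test compound wells and 100% = reference inhibitor wells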
GPR151 ag: activators of human GPR151; Q8TDV0; PathHunter beta-arrestin GPR151 cells, luminescence; activation, % at 11.2 µM; 650,000 compounds, 1% hits; AID 1508602; in the data active = activation above about 4.9%;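 note: 0% = median of compound wells and 100% = cells with positive control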
MITF primary: human MITF inhibition, primary screen; O75030; AlphaScreen MITF homodimerization, bead proximity signal; inhibition, % at 2.6 µM; 650,000 compounds, 0.91% hits; AID 1259374; in the data active = inhibition above about 50%;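 note: 0% = vehicle wells with protein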
FBW7 act: human FBW7 E3 ligase activation, primary screen. Q969H0. AID 1259310. normalized activity (activation), % at 26.1 µM. AlphaScreen FBW7–phospho-cyclin E peptide binding, activator screen. 650,000 compounds, 0.13% hits; in the data active = normalized activity above about 1.9%;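 note: purified mutant Fbw7 with reduced substrate affinity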
GPR151 conf act: confirmation of human GPR151 activators; 6,700 tested, under 10 active; shares compounds with GPR151 ag; GPR151 PathHunter beta-arrestin cells, luminescence, 90 min; % of EA-reagent control over plate median; activation, % at 11.2 µM;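 active = mean percent activation across replicates above the confirmation screen cutoff of 4.91%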
GPR119 ag: counter-screen for GPR151 activators: effect on human GPR119 | 6,700 compounds, 0.3% hits | GPR119 PathHunter beta-arrestin cells, luminescence, 90 min; 0 = compound-well median, 100 = enzyme-acceptor control | AID 1508611 | shares compounds with GPR151 ag | activation, % at 11.2 µM;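 active = mean percent activation in the counterscreen above 29.09%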;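 note: counterscreen on off-target GPR119 to flag nonselective hits from the GPR151 activator screen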
Target sequence (Q8TDV5 whole entry, looked up): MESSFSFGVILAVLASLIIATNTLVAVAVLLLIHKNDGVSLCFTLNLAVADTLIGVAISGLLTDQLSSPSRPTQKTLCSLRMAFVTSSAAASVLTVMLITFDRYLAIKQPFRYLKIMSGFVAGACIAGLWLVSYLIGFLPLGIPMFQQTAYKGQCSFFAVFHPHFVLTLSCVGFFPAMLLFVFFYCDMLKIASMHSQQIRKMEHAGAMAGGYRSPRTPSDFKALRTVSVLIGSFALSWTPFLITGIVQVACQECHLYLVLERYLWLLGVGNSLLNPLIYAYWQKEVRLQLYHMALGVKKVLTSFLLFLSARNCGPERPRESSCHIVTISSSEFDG
* = called active by the depositor; / = no result given; ! = not active in a repeat. A selection: hits, their analogues and other compounds. The true share with any hit is near 3.5%.

SMILES	TEAD-YAP inh	GPR151 ag	MITF primary	FBW7 act	GPR151 conf act	GPR119 ag
Cc1ccc(OCC(=O)Nc2ccncc2)cc1C	7.2	4.9*	-4.1	-0.1	0.0	2.7
Nc1nc(NCCc2ccc(O)cc2)cc(-c2ccc(C(=O)NC3CC3)cc2)n1	3.1	6.8*	1.5	0.2	-0.5	-9.8
CCOC(=O)COc1c(/C=C2/N=C(c3ccco3)OC2=O)cccc1OC	13.7	-1.2	-0.7	0.1	/	/
O=C(Nc1ccc2ccccc2c1)c1scc2c1CCCC2	24.7	-2.5	-22.6	0.0	/	/
N#CC1=C(NC(=O)c2ccc([N+](=O)[O-])cc2)CCC1	9.1	5.6*	2.8	0.2	-0.5	6.4
c1cc(-c2cncnc2)c2nc(N3CCN(c4ncnc5nc[nH]c45)CC3)ccc2c1	20.1	2.0	7.6	0.1	/	/
O=C1C=Cc2cc(Br)ccc2/C1=C/c1c(O)n(-c2ccccc2)[nH]c1=O	-16.4	0.0	-7.2	-0.1	/	/
COc1cccc(OC)c1C(=O)N(Cc1nc(-c2ccc(C)cc2)no1)C(C)C	14.4	9.7*	-7.4	-0.2	-0.1	-14.6
CCCSc1ncccc1C(=O)Nc1c(C)noc1C	-2.2	7.4*	4.5	-0.2	-0.3	-6.2
O=C1CCCC2=C1C(c1cccc(O)c1)Nc1ccc(C(=O)c3ccccc3)cc1N2 (stereo not given)	19.8	-0.7	15.5	0.1	/	/
Cc1ccc(N(C(=O)c2ccccc2F)C2C=CS(=O)(=O)C2)cc1 (stereo not given)	-10.8	0.8	3.1	0.2	/	/
CC1=CC(C)(C)N(C(=O)CSc2nc3ccccc3[nH]2)c2cc(C)c(C)cc21	-5.1	-0.5	-11.1	-0.1	/	/
COc1ccc(CCNc2nc(NC3CCC(O)CC3)nc3c2ncn3Cc2ccc(C(F)(F)F)cc2)cc1 (stereo not given)	36.2*	5.9*	-13.3	0.0	-0.2	36.6*
Cc1ccc(-n2c3c(cc(C(=O)Nc4ccc(F)cc4)c2=O)C(=O)CCC3)cc1	-0.2	5.5*	12.5	0.1	-0.1	-2.5
COc1ccc(NC(=O)COc2ccc(Cl)cc2)c(OC)c1	-2.5	1.5	5.4	-0.1	/	/
C1CN(c2nc3nonc3nc2N2CCSCC2)CCO1	-0.1	8.9*	4.0	-0.1	0.6	-0.7
COc1ccc(Nc2cc(N3CCCC3)c3noc4c3c2C(=O)c2ccccc2-4)cc1	-9.7	-0.8	2.4	0.1	/	/
Cc1c(NC(=O)/C=C/c2ccc(Cl)cc2)c(=O)n(-c2ccccc2)n1C	13.9	1.7	-4.9	-0.2	/	/
CCCNC(=O)c1cc(NCC)nc2ccccc12	-4.9	5.2*	-4.6	-0.1	0.9	-0.5
CCOc1cc(Br)c(/C=C/C(=O)O)cc1OC	-0.7	5.3*	10.3	0.1	-0.3	-7.3
CC(C)(C)c1ccc(OCC(=O)NCCN2CCOCC2)c(Br)c1	-14.1	-0.5	4.1	0.0	/	/
CCn1c(=NC(=O)c2ccc(N3C(=O)CCC3=O)cc2)sc2cc(F)ccc21	6.7	-0.6	0.6	0.0	/	/
CNC(=O)OCc1ccc(-c2ccc(Cl)cc2)o1	-11.4	5.9*	0.3	0.0	0.4	7.3
COc1ncc(-c2cncc(-c3cccc(O)c3)n2)c(OC)n1	-32.6	12.6*	7.4	-0.1	1.1	6.0
CCOC(=O)c1ccc(NC(=O)CSc2nc3c(c(=O)n2CC)SC(C)C3)cc1 (stereo not given)	20.1	5.1*	1.9	-0.1	1.1	10.1
SMILES	TEAD-YAP inh	GPR151 ag	MITF primary	FBW7 act	GPR151 conf act	GPR119 ag
Cc1ncn(-c2ccc(Nc3ncc4cccc(-c5ccccc5)c4n3)cc2)n1	9.2	0.5	5.5	-0.6	/	/
Cc1ccc(C(=O)COC(=O)CN2C(=O)C3C4C=CC(C4)C3C2=O)cc1[N+](=O)[O-] (stereo not given)	2.9	12.6*	1.2	0.2	-0.4	10.3
CN1C(=O)CC(Nc2ccc(N(C)C)cc2)C1=O (stereo not given)	8.9	7.3*	28.6	-0.2	-0.5	8.1
CCN1/C(=C/C=C/c2oc3ccc(Cl)cc3[n+]2CC)Oc2ccc(Cl)cc21	5.9	-0.1	1.4	-0.1	/	/
COc1ccc2c(c1)c(=O)oc1cc(OCC(=O)O)ccc12	1.9	0.5	3.8	0.0	/	/
Cc1cc(C)n(-c2cccc(C(=O)N[C@@H](Cn3nc(C4CC4)ccc3=O)C(C)C)c2)n1	9.9	-0.4	7.6	0.1	/	/
CC(=O)NS(=O)(=O)c1ccc(NC(=O)COc2ccc(Br)cc2)cc1	6.4	5.8*	6.9	0.2	-1.1	-11.9
COc1cc2[nH]c(=O)n(/N=C/c3ccc(OC)c(OCC(N)=O)c3)c(=O)c2cc1OC	2.5	0.7	7.8	0.3	/	/
Cc1ccc(CN2CCOc3ccc(CN4CCC(O)CC4)cc3C2)cc1C	-6.2	-1.0	-5.0	0.5	/	/
CN(C)c1ccc(/C=C2\C(=O)ON=C2c2ccccc2)cc1[N+](=O)[O-]	-1.6	5.8*	72.3*	0.1	0.0	-7.6
CCC1CN(CCC(=O)NCCc2nc3ccccc3[nH]2)Cc2cc(OC)ccc2O1 (stereo not given)	7.8	7.0*	-3.5	0.0	-0.1	1.1
Cc1ccc(C)c(OCC(=O)NCCCN(C)C)c1	8.5	9.1*	9.7	0.0	-0.7	-11.9
c1ccc(OCCNCCN2CCOCC2)cc1	-4.9	0.1	8.7	0.2	/	/
CCOC(=O)N1CCN(Cc2cccc(C)c2)CC1	4.7	-0.1	14.6	0.3	/	/
COc1ccc(OC)c(C(=O)CSc2ncn[nH]2)c1	-8.7	2.9	7.7	0.0	/	/
O=C(CCCn1c(SCc2nc3ccccc3[nH]2)nc2ccsc2c1=O)NCCc1ccccc1	-6.1	-1.4	2.6	0.1	/	/
Cc1cc2nc(-c3ccc(N)cc3O)oc2cc1C	30.6	-0.3	6.6	0.0	/	/
Fc1ccc(Cn2cc(/C=N/n3cnnc3)c3ccccc32)cc1	-2.2	-1.6	18.1	0.8	/	/
COc1ccc(/C=C2\SC(=O)N(CC(=O)Nc3ccc(F)cc3)C2=O)cc1O	1.1	6.2*	-8.3	0.0	0.9	9.6
Cc1ccncc1-c1ncn(-c2ccc(Nc3nccc(-c4cc(F)cc(N5CCOCC5)c4)n3)cc2)n1	8.2	-0.6	-1.8	0.0	/	/
C(/C=C/c1ccccc1)=N/N1CCN(c2ccccc2)CC1	-19.1	4.9*	16.4	0.2	-1.7	-9.8
COc1ccc(NC(=O)C(=O)NCc2ccncc2)cc1	4.1	5.1*	0.6	-0.1	-1.3	-13.7
Cc1cc(-c2n[nH]c(=S)n2-c2ccccc2)nn1C	9.1	18.2*	21.0	0.2	0.3	1.9
